These results are taken from PubChem BioAssay.

This assay deals with Fibroblast growth factor 2 (Homo sapiens) (UniProt P09038). The assay is described as follows: FGF2 binders on small-molecule microarrays, primary screen, biochemical, small-molecule microarray, 635/667 nm fluorescence (AID 1133). The note with it: small-molecule microarray binding, FGF2, fluorescence 635/667; higher = more signal.
Chain of Fibroblast growth factor 2 (Homo sapiens) (P09038 whole entry, looked up): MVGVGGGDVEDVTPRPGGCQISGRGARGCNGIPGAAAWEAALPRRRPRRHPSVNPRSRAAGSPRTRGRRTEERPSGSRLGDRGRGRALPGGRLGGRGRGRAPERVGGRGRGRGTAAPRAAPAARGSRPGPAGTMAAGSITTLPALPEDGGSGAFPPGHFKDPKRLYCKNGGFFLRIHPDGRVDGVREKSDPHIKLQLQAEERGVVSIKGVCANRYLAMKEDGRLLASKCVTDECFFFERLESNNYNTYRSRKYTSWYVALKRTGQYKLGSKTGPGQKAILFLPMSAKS
Compound `COc1ccc([Si](C)(C)[C@@H]2[C@@H](CCO)O[C@]3(C(=O)N(Cc4cccc(N5CCOC5=O)c4)c4ccccc43)[C@H]2C)cc1` returned a composite z-score of 0.568.

Consider `COCCOC(=O)N1C(=O)[C@@]2(c3ccccc31)[C@H](C(N)=O)[C@H]1C(=O)O[C@H](c3ccccc3)[C@H](c3ccccc3)N1[C@@H]2c1ccc(O)cc1`, for which the composite z-score is -0.488.

For the compound `O=C1C[C@@](C(=O)NCc2ccccc2)(c2ccc([N+](=O)[O-])cc2)[C@@H](c2ccc(CO)cc2)N1CC12CC3CC(CC(C3)C1)C2`, the composite z-score worked out at 1.46.

For `COCC(=C=CC[C@H](O)c1cccc(OCCO)c1)CCO`, the composite z-score was found to be 0.131.

Take `COCCCNC(=O)[C@@]1(Cc2ccccc2CN=[N+]=[N-])N=C(c2ccc(OCCCO)cc2)O[C@H]1c1ccccc1CN=[N+]=[N-]`: the composite z-score is -0.263.

Compound `COC(=O)[C@]1(Cc2ccccc2)N=C(c2ccc(OCCCO)cc2)O[C@@H]1c1ccccc1N=[N+]=[N-]` yielded a composite z-score of 1.29.

In the case of `COC(=O)[C@@]1(Cc2ccc(F)cc2)[C@H]2c3cc(C(=O)N(C)C)n(Cc4ccc(C)o4)c3C[C@H]2CN1C(=O)c1ccccc1`, the composite z-score is -1.4.

For the compound `CC(C)=CCCC(C)=CC(O)C1C=CC2C(=O)N(c3ccccc3)C(=O)C2N1Nc1ccc(C(C)C)cc1` (stereo not given), the composite z-score is -0.373.

Regarding `COc1ccccc1CN1C(=O)c2ccccc2[C@@H](C(=O)NCc2ccccc2)[C@@H]1c1ccc(CO)cc1`, the composite z-score is 0.546.

With `CC#CC(=O)Oc1ccc(Br)cc1C=CC(=O)OCC`, the composite z-score is -0.0698.

With `O=C(NC1CC1)[C@@H]1c2ccccc2C(=O)N(C2Cc3ccccc3C2)[C@H]1c1ccc(CO)cc1`, the composite z-score turned out to be 0.988.

The compound `COCCCNC(=O)[C@@H]1c2ccccc2C(=O)N(Cc2ccccc2OC)[C@H]1c1ccc(CO)cc1` had a composite z-score of 1.42.

`O=C(O)[C@H](Cc1ccccc1)n1cc(-c2ccccc2)nn1` had a composite z-score of 0.607.

The compound `C=CC[C@]1(C(=O)NCc2ccccc2)N=C(c2ccc(OCCCO)cc2)O[C@H]1c1ccccc1CN=[N+]=[N-]` had a composite z-score of 1.09.

Consider `CN1C(=O)C2C=CC(C(O)c3ccc(F)cc3)N(N(c3ccccc3)c3ccccc3)C2C1=O` (stereo not given), for which the composite z-score was -0.615.

For the compound `C=CCC(OC(C)=O)[C@@H]1[C@@H](N(Cc2ccc(-c3cccc(C(F)(F)F)c3)o2)C(=O)Cc2ccc(OC)cc2)c2cc(OCCCO)ccc2N1C(=O)c1ccc2ccccc2c1` (stereo not given in full), the composite z-score was -0.522.

As to `CN(C)CCCCCCNC(=O)[C@@H]1C[C@@H]2C(=O)N[C@@H](CCCC[N+](C)(C)C)C(=O)N2[C@@H]1c1ccc(O)cc1`, the composite z-score was 0.825.

In the case of `CC(C)CNC(=O)[C@@]1(Cc2ccccc2I)c2ccccc2C(=O)N(Cc2ccccc2C(F)(F)F)[C@H]1c1ccc(CO)cc1`, the composite z-score was -0.217.

On to `C=CC[C@]1(C(N)=O)N=C(c2ccc(OCCCO)cc2)O[C@H]1c1ccccc1`, for which the composite z-score is 0.17.

Turning to `COCCCNC(=O)[C@@]1(Sc2ccc(C)cc2)CC(=O)N(Cc2ccccc2Cl)[C@@H]1c1ccc(CO)cc1`, the composite z-score turned out to be 1.24.

Compound `CCCC=C(CCC)[C@@H](NC(=O)OCC(C)C)c1ccccc1` gave a composite z-score of 0.16.

Turning to `OCC1C=C(/C=C/c2ccccc2)CN1Cc1ccccc1Br` (stereo not given), the composite z-score is 1.39.

On to `CN1C(=O)C2C=CC(C(O)C=Cc3ccc([N+](=O)[O-])cc3)N(Nc3ccccc3)C2C1=O` (stereo not given), for which the composite z-score came out at 0.028.

Take `COC(=O)[C@@]1(Cc2ccccc2)[C@H]2c3cc(C(=O)N4CCCC4)n(Cc4ccc(O)c(OC)c4)c3C[C@H]2CN1C(=O)c1ccccc1`: the composite z-score was -0.638.

Regarding `CN(C)CCCCCCNC(=O)[C@@H]1C[C@@H]2C(=O)N3CCC[C@H]3C(=O)N2[C@@H]1c1ccc(O)cc1`, the composite z-score worked out at 1.74.

Take `C[N+](C)(C)CCCC[C@@H]1NC(=O)[C@H]2C[C@@H](C(=O)NCCCCCCNC(=O)CS)[C@@H](c3ccc(O)cc3)N2C1=O`: the composite z-score stood at 0.247.

In turn, `COC(=O)C(CC#Cc1ccc2c(c1)[C@]1(C(=O)N2)[C@H](c2ccccc2OCCO)N2[C@H](c3ccccc3)[C@H](c3ccccc3)OC(=O)[C@H]2[C@@H]1C(=O)O)C(=O)OC` gave a composite z-score of 0.36.

As to `NCCCCCNC(=O)[C@H]1C[C@H]2C(=O)N3CCC[C@H]3C(=O)N2[C@H]1c1ccc(O)cc1`, the composite z-score was determined as 1.35.

In turn, `C=CCC(OC(C)=O)[C@@H]1[C@@H](N(Cc2ccc(-c3ccccc3)cc2)C(=O)Cc2ccc(F)cc2)c2cc(OCCCO)ccc2N1C(=O)c1ccc2ccccc2c1` (stereo not given in full) had a composite z-score of 0.288.

Consider `CCOc1ccc(N2C(=O)CSC2c2cccc([N+](=O)[O-])c2)cc1` (stereo not given), for which the composite z-score worked out at 0.176.

The compound `C=C(CCCC)/C(=C/C[C@H](OC(C)=O)c1ccccc1OCCO)c1cnc2ccccc2c1` displayed a composite z-score of 0.481.

Compound `C=CC[C@]1(C(N)=O)COC(c2ccc(OCCCO)cc2)=N1` showed a composite z-score of 1.31.

`COCCOC(=O)N1C(=O)[C@@]2(c3cc(C#CC4=CCCCC4)ccc31)[C@H](C(N)=O)[C@H]1C(=O)O[C@H](c3ccccc3)[C@H](c3ccccc3)N1[C@@H]2c1ccc(O)cc1` displayed a composite z-score of 0.58.

Take `O=C1O[C@@H](c2ccccc2)[C@@H](c2ccccc2)N2[C@@H](c3ccc(OCCO)cc3)[C@]3(C(=O)Nc4ccc(C#CC5=CCCCC5)cc43)[C@@H](C(=O)N3CCCCCCC3)[C@H]12`: the composite z-score turned out to be 1.09.

`COc1ccc([Si](C)(C)[C@@H]2[C@@H](CCn3cc([C@H](O)c4ccccc4)nn3)O[C@]3(C(=O)N(Cc4cccc(N5CCC5=O)c4)c4ccccc43)[C@H]2C)cc1` came in with a composite z-score of 1.06.
